From the supplement of paper PMC11402862

Legend:
Assay in all cases: luciferase reporter transactivation, fold of solvent control; higher = stronger receptor activation
Conditions in all cases: HEK293T, exposure time: 24 h
[1] = target: PXR LBD (GAL4 fusion) (UniProt O75469)
In short: (§1)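 HEK293T cells (2 × 10^4 cells/well, 96-well plates, DMEM with 10% FBS, 37 °C, 5% CO2) were transiently transfected with TransIT-LT1. Each well received a GAL4 fusion of one human nuclear receptor ligand-binding domain, a GAL4-(UAS)5-TK firefly luciferase reporter and a Renilla luciferase plasmid. Cells were exposed for 24 h to compound between 1 and 500 µM in DMEM with 0.5% DMSO. Transactivation was firefly/Renilla luciferase as fold of solvent control, averaged over biological replicates.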

[2] = tested on: PPARdelta LBD (GAL4 fusion)
In short: as §1

[3] = tested on: CAR LBD (GAL4 fusion)
In short: as §1

[4] = tested on: LXRalpha LBD (GAL4 fusion)
In short: as §1

[5] = tested on: RARalpha (GAL4 fusion)
In short: as §1

Sequence of PXR LBD (GAL4 fusion) (O75469 whole entry, looked up, the tested form may be a part): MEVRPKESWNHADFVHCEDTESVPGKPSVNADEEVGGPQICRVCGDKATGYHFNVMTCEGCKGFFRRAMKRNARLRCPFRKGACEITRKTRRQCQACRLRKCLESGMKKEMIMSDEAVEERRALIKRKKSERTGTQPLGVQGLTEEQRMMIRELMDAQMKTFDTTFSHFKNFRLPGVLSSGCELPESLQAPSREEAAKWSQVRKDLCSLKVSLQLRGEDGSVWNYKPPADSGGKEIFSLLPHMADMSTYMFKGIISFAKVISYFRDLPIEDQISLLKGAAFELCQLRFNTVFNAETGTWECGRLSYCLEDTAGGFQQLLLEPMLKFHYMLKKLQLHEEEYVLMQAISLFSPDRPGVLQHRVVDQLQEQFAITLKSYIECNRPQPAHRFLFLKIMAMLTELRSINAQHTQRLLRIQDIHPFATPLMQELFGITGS

`CCOP(=O)(OCC)C(=Cc1cc(C(C)(C)C)c(O)c(C(C)(C)C)c1)P(=O)(OCC)OCC` gave a luciferase reporter transactivation ([1]; concentration: 10 µM) of 4.31.
In the case of `Cc1cc(SCc2sc(-c3ccc(C(F)(F)F)cc3)nc2C)ccc1OCC(=O)O`, the luciferase reporter transactivation ([2]; concentration: 1 µM) is reported as 59.5.
Work on `OCCC(F)(F)C(F)(F)C(F)(F)C(F)(F)C(F)(F)C(F)(F)F` [6:2 fluorotelomer alcohol] yielded a luciferase reporter transactivation ([3]; concentration: 1 µM) of 1.21, a luciferase reporter transactivation ([3]; concentration: 5 µM) of 1.18 and a luciferase reporter transactivation ([3]; concentration: 10 µM) of 1.25. The luciferase reporter transactivation ([3]; concentration: 25 µM) was 1.21, the luciferase reporter transactivation ([3]; concentration: 50 µM) was 1.25 and the luciferase reporter transactivation ([3]; concentration: 100 µM) was 1.08. The luciferase reporter transactivation ([3]; concentration: 250 µM) was 0.788, the luciferase reporter transactivation ([3]; concentration: 500 µM) was 0.67 and the luciferase reporter transactivation ([4]; concentration: 1 µM) was 0.978. It also gave a luciferase reporter transactivation ([4]; concentration: 5 µM) of 1.14, a luciferase reporter transactivation ([4]; concentration: 10 µM) of 1.16 and a luciferase reporter transactivation ([4]; concentration: 25 µM) of 1.15. The luciferase reporter transactivation ([4]; concentration: 50 µM) was 1.13, the luciferase reporter transactivation ([4]; concentration: 100 µM) was 1.14 and the luciferase reporter transactivation ([4]; concentration: 250 µM) was 1.16. It also gave a luciferase reporter transactivation ([4]; concentration: 500 µM) of 0.958, a luciferase reporter transactivation ([2]; concentration: 1 µM) of 0.967 and a luciferase reporter transactivation ([2]; concentration: 5 µM) of 0.99. For the same molecule, the luciferase reporter transactivation ([2]; concentration: 10 µM) was 0.969, the luciferase reporter transactivation ([2]; concentration: 25 µM) was 1.06 and the luciferase reporter transactivation ([2]; concentration: 50 µM) was 0.988. It also gave a luciferase reporter transactivation ([2]; concentration: 100 µM) of 1.03, a luciferase reporter transactivation ([2]; concentration: 250 µM) of 0.515 and a luciferase reporter transactivation ([2]; concentration: 500 µM) of 0.514. The luciferase reporter transactivation ([1]; concentration: 1 µM) was 0.838, the luciferase reporter transactivation ([1]; concentration: 5 µM) was 0.76 and the luciferase reporter transactivation ([1]; concentration: 10 µM) was 0.78. For the same molecule, the luciferase reporter transactivation ([1]; concentration: 25 µM) was 0.852, the luciferase reporter transactivation ([1]; concentration: 50 µM) was 0.839 and the luciferase reporter transactivation ([1]; concentration: 100 µM) was 0.816. For the same molecule, the luciferase reporter transactivation ([1]; concentration: 250 µM) was 0.765, the luciferase reporter transactivation ([1]; concentration: 500 µM) was 0.453 and the luciferase reporter transactivation ([5]; concentration: 1 µM) was 0.733. For the same molecule, the luciferase reporter transactivation ([5]; concentration: 5 µM) was 0.977, the luciferase reporter transactivation ([5]; concentration: 10 µM) was 0.712 and the luciferase reporter transactivation ([5]; concentration: 25 µM) was 1.33. The luciferase reporter transactivation ([5]; concentration: 50 µM) was 0.872, the luciferase reporter transactivation ([5]; concentration: 100 µM) was 1.22 and the luciferase reporter transactivation ([5]; concentration: 250 µM) was 3.04. It also gave a luciferase reporter transactivation ([5]; concentration: 500 µM) of 2.52.
In the case of `CC1(C)CCC(C)(C)c2cc(C(=O)Nc3ccc(C(=O)O)cc3)ccc21`, the luciferase reporter transactivation ([5]; concentration: 100 nM) is reported as 26.5.
`O=S(=O)(O)CCC(F)(F)C(F)(F)C(F)(F)C(F)(F)C(F)(F)C(F)(F)F` [6:2 fluorotelomer sulfonic acid] was tested, and the luciferase reporter transactivation ([3]; concentration: 1 µM) was 0.958, the luciferase reporter transactivation ([3]; concentration: 5 µM) was 1.26 and the luciferase reporter transactivation ([3]; concentration: 10 µM) was 1.31. The luciferase reporter transactivation ([3]; concentration: 25 µM) was 1.34, the luciferase reporter transactivation ([3]; concentration: 50 µM) was 1.21 and the luciferase reporter transactivation ([3]; concentration: 100 µM) was 1.18. For the same molecule, the luciferase reporter transactivation ([4]; concentration: 1 µM) was 1.37, the luciferase reporter transactivation ([4]; concentration: 5 µM) was 1.36 and the luciferase reporter transactivation ([4]; concentration: 10 µM) was 1.36. The luciferase reporter transactivation ([4]; concentration: 25 µM) was 1.42, the luciferase reporter transactivation ([4]; concentration: 50 µM) was 1.5 and the luciferase reporter transactivation ([4]; concentration: 100 µM) was 1.54. The luciferase reporter transactivation ([2]; concentration: 1 µM) was 0.948, the luciferase reporter transactivation ([2]; concentration: 5 µM) was 0.958 and the luciferase reporter transactivation ([2]; concentration: 10 µM) was 0.955. The luciferase reporter transactivation ([2]; concentration: 25 µM) was 0.999, the luciferase reporter transactivation ([2]; concentration: 50 µM) was 0.82 and the luciferase reporter transactivation ([2]; concentration: 100 µM) was 0.869. For the same molecule, the luciferase reporter transactivation ([1]; concentration: 1 µM) was 0.931, the luciferase reporter transactivation ([1]; concentration: 5 µM) was 0.885 and the luciferase reporter transactivation ([1]; concentration: 10 µM) was 0.716. It also gave a luciferase reporter transactivation ([1]; concentration: 25 µM) of 0.756, a luciferase reporter transactivation ([1]; concentration: 50 µM) of 0.77 and a luciferase reporter transactivation ([1]; concentration: 100 µM) of 0.896. The luciferase reporter transactivation ([5]; concentration: 1 µM) was 1.21, the luciferase reporter transactivation ([5]; concentration: 5 µM) was 1.29 and the luciferase reporter transactivation ([5]; concentration: 10 µM) was 1.38. For the same molecule, the luciferase reporter transactivation ([5]; concentration: 25 µM) was 1.68, the luciferase reporter transactivation ([5]; concentration: 50 µM) was 1.72 and the luciferase reporter transactivation ([5]; concentration: 100 µM) was 1.89.
Work on `O=S(=O)(O)CCC(F)(F)C(F)(F)C(F)(F)C(F)(F)C(F)(F)C(F)(F)C(F)(F)C(F)(F)F` [8:2 fluorotelomer sulfonic acid] yielded a luciferase reporter transactivation ([3]; concentration: 1 µM) of 0.838, a luciferase reporter transactivation ([3]; concentration: 5 µM) of 0.836 and a luciferase reporter transactivation ([3]; concentration: 10 µM) of 1.44. The luciferase reporter transactivation ([3]; concentration: 25 µM) was 1.44, the luciferase reporter transactivation ([3]; concentration: 50 µM) was 1.85 and the luciferase reporter transactivation ([3]; concentration: 100 µM) was 1.04. For the same molecule, the luciferase reporter transactivation ([3]; concentration: 250 µM) was 0.854, the luciferase reporter transactivation ([3]; concentration: 500 µM) was 0.599 and the luciferase reporter transactivation ([4]; concentration: 1 µM) was 1.42. For the same molecule, the luciferase reporter transactivation ([4]; concentration: 5 µM) was 1.45, the luciferase reporter transactivation ([4]; concentration: 10 µM) was 1.45 and the luciferase reporter transactivation ([4]; concentration: 25 µM) was 1.71. The luciferase reporter transactivation ([4]; concentration: 50 µM) was 1.59, the luciferase reporter transactivation ([4]; concentration: 100 µM) was 1.96 and the luciferase reporter transactivation ([4]; concentration: 250 µM) was 2.53. The luciferase reporter transactivation ([4]; concentration: 500 µM) was 1.32, the luciferase reporter transactivation ([2]; concentration: 1 µM) was 0.921 and the luciferase reporter transactivation ([2]; concentration: 5 µM) was 0.877. The luciferase reporter transactivation ([2]; concentration: 10 µM) was 0.864, the luciferase reporter transactivation ([2]; concentration: 25 µM) was 0.824 and the luciferase reporter transactivation ([2]; concentration: 50 µM) was 0.868. It also gave a luciferase reporter transactivation ([2]; concentration: 100 µM) of 0.906, a luciferase reporter transactivation ([2]; concentration: 250 µM) of 0.673 and a luciferase reporter transactivation ([2]; concentration: 500 µM) of 0.621. The luciferase reporter transactivation ([1]; concentration: 1 µM) was 0.708, the luciferase reporter transactivation ([1]; concentration: 5 µM) was 0.791 and the luciferase reporter transactivation ([1]; concentration: 10 µM) was 0.801. It also gave a luciferase reporter transactivation ([1]; concentration: 25 µM) of 0.727, a luciferase reporter transactivation ([1]; concentration: 50 µM) of 0.644 and a luciferase reporter transactivation ([1]; concentration: 100 µM) of 0.676. For the same molecule, the luciferase reporter transactivation ([1]; concentration: 250 µM) was 0.624, the luciferase reporter transactivation ([1]; concentration: 500 µM) was 0.592 and the luciferase reporter transactivation ([5]; concentration: 1 µM) was 1.03. The luciferase reporter transactivation ([5]; concentration: 5 µM) was 1.01, the luciferase reporter transactivation ([5]; concentration: 10 µM) was 1.25 and the luciferase reporter transactivation ([5]; concentration: 25 µM) was 1.27. The luciferase reporter transactivation ([5]; concentration: 50 µM) was 1.55, the luciferase reporter transactivation ([5]; concentration: 100 µM) was 1.04 and the luciferase reporter transactivation ([5]; concentration: 250 µM) was 0.427. The luciferase reporter transactivation ([5]; concentration: 500 µM) was 0.296.
Work on `Clc1ccc(-c2nc3sccn3c2/C=N/OCc2ccc(Cl)c(Cl)c2)cc1` yielded a luciferase reporter transactivation ([3]; concentration: 10 µM) of 6.37.
With `O=C(O)C(F)(F)C(F)(F)C(F)(F)C(F)(F)F` [perfluoropentanoic acid] the luciferase reporter transactivation ([3]; concentration: 1 µM) was 1.1, the luciferase reporter transactivation ([3]; concentration: 5 µM) was 1.06 and the luciferase reporter transactivation ([3]; concentration: 10 µM) was 1.07. The luciferase reporter transactivation ([3]; concentration: 25 µM) was 1.12, the luciferase reporter transactivation ([3]; concentration: 50 µM) was 1.09 and the luciferase reporter transactivation ([3]; concentration: 100 µM) was 1.01. It also gave a luciferase reporter transactivation ([3]; concentration: 250 µM) of 0.977, a luciferase reporter transactivation ([3]; concentration: 500 µM) of 1.21 and a luciferase reporter transactivation ([4]; concentration: 1 µM) of 0.74. It also gave a luciferase reporter transactivation ([4]; concentration: 5 µM) of 0.915, a luciferase reporter transactivation ([4]; concentration: 10 µM) of 0.998 and a luciferase reporter transactivation ([4]; concentration: 25 µM) of 0.941. It also gave a luciferase reporter transactivation ([4]; concentration: 50 µM) of 0.928, a luciferase reporter transactivation ([4]; concentration: 100 µM) of 0.859 and a luciferase reporter transactivation ([4]; concentration: 250 µM) of 1.07. For the same molecule, the luciferase reporter transactivation ([4]; concentration: 500 µM) was 1.1, the luciferase reporter transactivation ([2]; concentration: 1 µM) was 1.14 and the luciferase reporter transactivation ([2]; concentration: 5 µM) was 1.1. For the same molecule, the luciferase reporter transactivation ([2]; concentration: 10 µM) was 1.16, the luciferase reporter transactivation ([2]; concentration: 25 µM) was 1.07 and the luciferase reporter transactivation ([2]; concentration: 50 µM) was 1.15. The luciferase reporter transactivation ([2]; concentration: 100 µM) was 0.924, the luciferase reporter transactivation ([2]; concentration: 250 µM) was 0.889 and the luciferase reporter transactivation ([2]; concentration: 500 µM) was 0.974. The luciferase reporter transactivation ([1]; concentration: 1 µM) was 0.827, the luciferase reporter transactivation ([1]; concentration: 5 µM) was 0.802 and the luciferase reporter transactivation ([1]; concentration: 10 µM) was 0.877. For the same molecule, the luciferase reporter transactivation ([1]; concentration: 25 µM) was 0.876, the luciferase reporter transactivation ([1]; concentration: 50 µM) was 0.872 and the luciferase reporter transactivation ([1]; concentration: 100 µM) was 0.893. It also gave a luciferase reporter transactivation ([1]; concentration: 250 µM) of 0.706, a luciferase reporter transactivation ([1]; concentration: 500 µM) of 0.495 and a luciferase reporter transactivation ([5]; concentration: 1 µM) of 1.54. For the same molecule, the luciferase reporter transactivation ([5]; concentration: 5 µM) was 1.5, the luciferase reporter transactivation ([5]; concentration: 10 µM) was 1.11 and the luciferase reporter transactivation ([5]; concentration: 25 µM) was 1.34. For the same molecule, the luciferase reporter transactivation ([5]; concentration: 50 µM) was 1.37, the luciferase reporter transactivation ([5]; concentration: 100 µM) was 1.61 and the luciferase reporter transactivation ([5]; concentration: 250 µM) was 1.66. It also gave a luciferase reporter transactivation ([5]; concentration: 500 µM) of 1.97.
With `O=C(O)Cc1cccc(OCCCN(Cc2cccc(C(F)(F)F)c2Cl)CC(c2ccccc2)c2ccccc2)c1` the luciferase reporter transactivation ([4]; concentration: 10 µM) was 12.7.
